These results are taken from PubChem BioAssay (NCATS).

Records with an inconclusive call do not appear. Where a call stands in place of a potency, no number is given. A number with no mark means an inactive call. Activity calls are given as the source filed them. The call rests on the fitted dose curve; in most records, active means well fitted cell-killing curve with a large enough effect; inconclusive means small, poorly fitted or top-dose-only effect; inactive means flat fitted curve, though single readings scatter.
Potency means the concentration at half of the fitted maximal effect.

The nature of the experiment: qHTS of pediatric cancer cell lines to identify multiple opportunities for drug repurposing: Primary screen for control Hh wild type fibroblast cells (AID 1347106). Further: nearly all actives have a fitted effect of over 55% in size.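 On activity change, negative = cytotoxic: a drop in luminescence marks cytotoxicity and a rise apparent proliferation.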 The following applies: Hh wild-type fibroblast viability, CellTiter-Glo luminescence, 48 h; series mostly up to 46 µM. An excerpt:
Drug repurposing or repositioning has been offered as a strategy for drug development in oncology programs. This approach has special potential for childhood cancers and other rare or orphan diseases, where the expected return on new drug development has been a disincentive to pharmaceuticals.
In this project we exploit the poly-pharmacology of drugs to discover new indications via phenotypic screening of a panel of 19 well-characterized cell lines derived from solid tumors seen in children and adolescents. The goal is to identify approved drugs with previously unrecognized anticancer properties that has the potential to reveal new mechanisms and biological processes involved in carcinogenesis or drug resistance. We employed a titration-based paradigm (quantitative high-throughput screening or qHTS), where all compounds were tested at multiple concentrations for their effect on cell viability. Concentration-response curves (CRCs) were derived directly from the primary screen, and both potency and efficacy values were used to identify compounds with robust bioactivity profiles. We screened the NIH Chemical Genomics Center (NCGC) Pharmaceutical Collection (NPC) and Mechanism Interrogation Plate (MIPE) small molecule collections of approved and investigational compounds against these cell lines; and measured metabolically active cells after 48 hours of compound treatment as a proxy for cell viability.
Assay Submitter: Nathalia J. Martinez, National Center for Advancing Translational Sciences, National Institutes of Health, Rockville, MD, USA; email: natalia.martinez@nih.gov
[1] Shen, M et al. Quantitative high-throughput phenotypic screening of pediatric cancer cell lines identifies multiple opportunities for drug repurposing. Oncotarget 2017 Dec 19;9(4):4758-4772. PMID 29435139.
The cells were obtained from University of North Carolina (UNC), Pediatric Preclinical Testing Program (PPT), and Coriell Institute (CI).
qHTS cell viability assay:
Cells were assayed in growth media at a density of 500-1,000 cells/well. Five microliters of cells were dispensed into 1,536-well, white, solid-bottom, TC-treated plates (Greiner Bio One) using a multidrop dispenser and incubated at 37 degrees C, 5% CO2, under a humidified atmosphere for 5 hours. Twenty-three nanoliters of compounds and controls (neutral control DMSO or positive control bortezomib at final concentration of 2.3 µM) were subsequently transferred by Kalypsys pintool. For primary screens, the MIPE collection was tested at 11-point dilutions (final concentrations range from 0.78 nM to 46 µM) and the NPC collection at 8-point dilutions (final concentrations range from 0.59 nM to 46 µM). Compounds tested in follow-up screens were assayed at 11-point dilutions. Cells were incubated for 48 hours, followed by addition of 3 µL of CellTiter-Glo (Promega). After a 15 min incubation at room temperature, samples were analyzed for luminescence intensity using a ViewLux High-throughput CCD imager equipped with clear filters.
Turning to `CCC(C(=O)OCCN(CC)CC)c1ccccc1` (stereo not given), the Potency entry is “inactive”. As to `C=CCc1ccc(O)c(OC)c1`, the Potency entry was “inactive”. Regarding `Cc1c(F)c(N2CCNC(C)C2)cc2c1c(=O)c(C(=O)O)cn2C1CC1` (stereo not given), the Potency entry is “inactive”.

For `CCN1CCCC1=O`, the Potency result is “inactive”.

For the compound `CCN(CC)CCOc1ccc(C(O)(Cc2ccc(Cl)cc2)c2ccc(C)cc2)cc1` (stereo not given), the Potency entry is “inactive”. Consider `COc1ccc(/C=C/C(=O)c2ccc(OC)cc2OC)cc1`, for which the Potency result is “inactive”.

Consider `NC(=NCCCCCCN=C(N)/N=C(\N)Nc1ccc(Cl)cc1)/N=C(\N)Nc1ccc(Cl)cc1`, for which the Potency result was “inactive”. For the compound `O=C(COc1ccc(Cl)cc1)N1CCN(Cc2ccc3c(c2)OCO3)CC1`, the Potency entry is “inactive”.

Turning to `Oc1cc(O)c2c(c1)O[C@H](c1ccc(O)c(O)c1)[C@H](O)C2`, the Potency entry was “inactive”.

As to `Cc1cc2c(cc1CC(=O)c1sccc1S(=O)(=O)Nc1onc(C)c1Cl)OCO2`, the Potency entry is “inactive”.

Turning to `COC(=O)C1=C(C)NC(C)=C(C(=O)O[C@@H]2CCCN(Cc3ccccc3)C2)[C@@H]1c1cccc([N+](=O)[O-])c1`, the Potency result was “inactive”. Consider `CCCCCCCCCCCCCCNCCO`, for which the Potency entry was “inactive”. Regarding `NC(=O)c1cc[n+](CC2=C(C(=O)[O-])N3C(=O)[C@@H](NC(=O)Cc4cccs4)[C@H]3SC2)cc1`, the Potency entry was “inactive”.

As for `Cc1c(N(C)CS(=O)(=O)O)c(=O)n(-c2ccccc2)n1C`, the Potency result is “inactive”. Consider `CCCCC(=O)O[C@]1(C(=O)CO)CC[C@H]2[C@@H]3CCC4=CC(=O)CC[C@]4(C)[C@H]3[C@@H](O)C[C@@]21C`, for which the Potency entry was “inactive”. As for `CCOC(=O)OC(C)OC1=C(C(=O)Nc2ccccn2)N(C)S(=O)(=O)c2ccccc21` (stereo not given), the Potency entry was “inactive”.

On to `CN(C)CC/C=C1\c2ccccc2Sc2ccc(Cl)cc21`, for which the Potency result is “inactive”.

Turning to `CC1(C)O[C@@H]2C[C@H]3[C@@H]4CCC5=CC(=O)CC[C@]5(C)[C@@]4(F)[C@@H](O)C[C@]3(C)[C@]2(C(=O)CCl)O1`, the Potency entry was “inactive”. Regarding `CCCOC(C(=O)OC1CCN(C)CC1)(c1ccccc1)c1ccccc1`, the Potency entry is “inactive”.

Take `O=C(CCN1CCC(c2ccccc2)C1)c1ccc2c(c1)OCCO2` (stereo not given): the Potency result is “inactive”. On to `Cc1c(C)n(CCN(C)C)c2ccc(C(=O)OCCN(C)C)cc12`, for which the Potency entry was “inactive”. With `OC[C@H]1O[C@H](O[C@]2(CCl)O[C@H](CCl)[C@@H](O)[C@@H]2O)[C@H](O)[C@@H](O)[C@H]1Cl`, the Potency result was “inactive”. `CC(=O)N/N=C/c1ccc([N+](=O)[O-])o1`: the Potency entry was “inactive”. In the case of `C[C@@H]1C[C@H]2[C@@H]3C[C@H](F)C4=CC(=O)C(Cl)=C[C@]4(C)[C@@]3(F)[C@@H](O)C[C@]2(C)[C@@]1(O)C(=O)CO`, the Potency result is “inactive”. On the same count and under the same terms, next, `COc1cccc2c1C(=O)c1c(O)c3c(c(O)c1C2=O)C[C@@](O)(C(C)=O)C[C@@H]3O[C@H]1C[C@H](N)[C@H](O)[C@H](C)O1`: 16.8 µM (active). Regarding `COC(=O)CCc1ccc(OCC(O)CNC(C)C)cc1` (stereo not given), the Potency result was “inactive”. Consider `CN=C(NC#N)NCCSCc1csc(N=C(N)N)n1`, for which the Potency entry was “inactive”. Take `O=C1OC(c2ccc(O)cc2)(c2ccc(O)cc2)c2ccccc21`: the Potency entry was “inactive”. For `Cc1c(C(C)C)c(=O)n(-c2ccccc2)n1C`, the Potency result was “inactive”. As to `O=S1(=O)c2cccc3cccc(c23)N1CCCN1CCN(c2ccc(F)cc2)CC1`, the Potency result is “inactive”. For the compound `Nc1ccc(/C=C/c2ccc(N)cc2S(=O)(=O)O)c(S(=O)(=O)O)c1`, the activity change, negative = cytotoxic is -3.6% [at 0.597 µM]. `C[C@]12CC[C@@H]3c4ccc(O)cc4CC[C@H]3[C@@H]1C[C@@H](O)[C@@H]2O`: the Potency entry was “inactive”. As to `Cc1c(C(N)=O)cc([N+](=O)[O-])cc1[N+](=O)[O-]`, the Potency result is “inactive”. `CCOc1ccc2nc3cc(N)ccc3c(N)c2c1`: the Potency result was “inactive”.

In the case of `COc1cc(C(=S)N2CCOCC2)cc(OC)c1OC`, the Potency result was “inactive”.

Consider `O=c1[nH]c(=O)n([C@H]2C[C@H](O)[C@@H](CO)O2)cc1C(F)(F)F`, for which the Potency result is “inactive”. Turning to `CCCC(=O)Nc1ccc(OCC(O)CNC(C)C)c(C(C)=O)c1` (stereo not given), the Potency entry is “inactive”. On to `CC/C(=C(/CC)c1ccc(O)cc1)c1ccc(O)cc1`, for which the Potency entry was “inactive”.

Turning to `NCCC(O)(P(=O)(O)O)P(=O)(O)O`, the Potency result was “inactive”. Consider `COc1c2occc2c(OC)c2c(=O)cc(C)oc12`, for which the Potency entry is “inactive”.
